Sampled rows, rich in hits. Any-hit rate of the full collection: about 1.8%.
S1P2 antag – human S1P2 receptor antagonists, primary screen, cell-based; 97,000 tested, 0.21% active; Sphingosine 1-phosphate receptor 2 (Homo sapiens), O95136; cell-based S1P2 antagonist assay, inhibition at 5 uM; inhibition, % at 5 µM; in the data active = inhibition above about 45%;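 also: CRE beta-lactamase reporter cells expressing human S1P2 stimulated with S1P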
Target sequence (O95136 whole entry, looked up): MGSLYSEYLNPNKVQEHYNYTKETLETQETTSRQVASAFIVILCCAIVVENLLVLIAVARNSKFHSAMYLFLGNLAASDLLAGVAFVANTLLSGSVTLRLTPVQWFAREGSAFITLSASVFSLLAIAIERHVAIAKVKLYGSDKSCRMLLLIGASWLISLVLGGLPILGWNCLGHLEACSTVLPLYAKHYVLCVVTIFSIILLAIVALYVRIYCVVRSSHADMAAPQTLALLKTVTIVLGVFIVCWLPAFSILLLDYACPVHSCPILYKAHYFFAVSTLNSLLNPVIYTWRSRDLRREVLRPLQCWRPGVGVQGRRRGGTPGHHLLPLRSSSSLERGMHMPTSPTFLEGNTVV
MRP reversal – reversal of MRP1-mediated doxorubicin resistance, primary screen, H69AR cells, doxorubicin co-treatment; 85,000 tested, 0.04% active; H69AR cells + 2 uM doxorubicin, CellTiter-Glo, 72 h; differential viability (reversal), % at 10 µM;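 active = viability drop by adding the cancer drug above about 55%, with treated viability meeting a 40% cutoff, limit read from the data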;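 also: larger differential means the compound sensitizes cells more to doxorubicin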
GALR2 blocker – GALR2 antagonists in receptor-expressing cells, primary screen | Galanin receptor type 2 (Homo sapiens), O43603 | 140,000 tested, 0.39% active | inhibition, % at 4 µM | AID 828, 2007 | antagonist mode; in the data active = inhibition above about 27%;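 also: cells stimulated with galanin 1-16 at roughly its EC80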
S1P2 ag – S1P2 receptor agonists, primary screen, cell-based | Sphingosine 1-phosphate receptor 2 (Homo sapiens), O95136 | S1P2-expressing cell line, agonist reporter read-out | activation, % at 4.5 µM | 97,000 tested, 0.46% active | AID 729, 2007; in the data active = activation above about 16%
GALR2 ag – GALR2 receptor agonists, primary screen, cell-based. Galanin receptor type 2 (Homo sapiens), O43603. activation, % (concentration not given with the values). 140,000 tested, 0.48% active. GALR2-expressing cells, agonist activation read-out; in the data active = activation above about 5%, passing the limit was not always enough
MRP-1 activ – H69AR viability gain despite doxorubicin, primary screen, MRP-1 activator project, H69AR cells, CellTiter-Glo | AID 799, 2007 | viability increase, % at 10 µM | 140,000 tested, 0.61% active | viability rescue;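 active = viability gain under doxorubicin at or above a set limit, the compound median plus 3 SD, cut at about 4.7% in these data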;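 also: MRP-1 overexpressing cells given doxorubicin 25 µM after compound pretreatment; 18-22 h compound pretreatment then 72 h with doxorubicin before readout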
Numbers stand for hits; – = inactive; · = no result given.

SMILES | S1P2 antag | MRP reversal | GALR2 blocker | S1P2 ag | GALR2 ag | MRP-1 activ
O=C1c2ccccc2-c2nc3ccccc3n21 | – | – | – | – | – | 8.3
O=C(Nc1ccccc1)N(Cc1ccc2c(c1)OCO2)Cc1nc2ccccc2c(=O)[nH]1 | – | – | – | 21.0 | – | –
COc1ccc(C2=Nn3c(nnc3-c3ccccc3)SC2)cc1OC | – | – | – | 27 | – | –
CCNC(=S)Nc1ccc(Cl)c(C(F)(F)F)c1 | · | · | – | · | – | –
Cc1cnc(NC(=O)c2sc3ccccc3c2Cl)s1 | · | · | – | · | – | –
CCN(CC)C(=O)C(=O)c1c(-c2ccccc2)[nH]c2ccccc12 | · | · | – | · | – | 23.1
O=C(NC1CC1)C(=O)c1c(-c2ccccc2)[nH]c2ccccc12 | · | · | – | · | – | –
CC(/C=N\NC(=O)CN1CCN(S(=O)(=O)c2ccc(C)cc2)CC1)=C\c1ccccc1 | · | · | – | · | – | 5.8
Cc1nc2c(ccc3nc(NC(=O)Cc4cccc5ccccc45)sc32)s1 | · | · | – | · | – | –
CCOC(=S)NC(=O)c1sc2ccccc2c1Cl | – | · | – | – | – | 8.5
O=C(COc1nsnc1N1CCOCC1)N/N=C/c1ccccc1O | · | · | – | · | – | 5.5
C=CCn1c2ccccc2c2nnc(SCN3C(=O)c4ccccc4C3=O)nc21 | – | · | – | 20 | – | –
O=C(/C=C\Nc1ccc(Br)cc1)c1cccnc1 | · | · | – | · | – | –
CCn1c(COc2ccc(C)cc2)nnc1SCc1nc2ccccc2[nH]1 | – | – | – | – | – | 7.6
COc1ccc(Cn2c(=S)[nH]c3ccsc3c2=O)cc1 | · | · | – | · | – | –
Cc1ccc2[nH]c3c(N4CCN(Cc5ccc6c(c5)OCO6)CC4)ncnc3c2c1 | 69.4 | – | – | – | – | –
CCN(CC)c1cc2nc(C)n(Cc3ccccc3)c(=O)c2cc1NC(=O)C1CC1 | – | – | – | – | – | 4.8
CC(C)C(NC(=O)COc1ccc2ccccc2c1)C(=O)N/N=C/C=C/c1ccccc1 (stereo not given) | – | · | – | – | – | –
C=CCNC(=O)Nc1ccc2oc(C)nc2c1 | – | – | – | – | – | –
Cc1ccc(C(=O)CCC(=O)Nc2ccc(Cl)c(S(=O)(=O)Nc3cccc(Cl)c3)c2)cc1 | · | · | – | · | – | 7.8
COc1ccc(CNC(=S)Nc2cccc(C)c2C)cc1 | – | – | – | – | – | –
Cc1ccc(Cn2ccc(NC(=O)c3noc4c3CCCC4)n2)cc1 | · | – | – | · | – | –
Cc1nn(-c2ccccc2)c(C)c1C(=O)OCC(=O)Nc1ccc2c(c1)OCO2 | – | – | – | – | – | –
Cc1nc2cc(NC(=O)N(C)c3ccc4ccccc4c3)ccc2o1 | – | – | – | – | 5.0 | –
CC1(C)C(=O)NCCN1C(=O)CCC(=O)O | – | – | – | – | – | –
SMILES | S1P2 antag | MRP reversal | GALR2 blocker | S1P2 ag | GALR2 ag | MRP-1 activ
CCCCOc1ccccc1C1C(C(=O)OC)=CN(CC)C=C1C(=O)OC | – | – | – | 24.0 | 15.7 | –
CCOc1ccc(NC(=O)CCN2CCN(S(=O)(=O)c3ccc(OC)cc3)CC2)cc1 | – | – | – | – | – | –
Cc1ccc(NC(=O)N(Cc2ccc3c(c2)OCO3)Cc2cc3cc4c(cc3[nH]c2=O)OCCO4)cc1 | – | 55.3 | – | – | – | –
Cc1ccc(CNC(=O)c2sc3nc4c(c(C(F)(F)F)c3c2N)CCC4)cc1 | – | · | – | – | – | 4.8
Cc1onc(-c2ccccc2)c1C(=O)OCC(=O)Nc1ccc2c(c1)OCO2 | – | – | – | – | – | –
Cc1c(NC(=O)c2ccccc2NS(=O)(=O)c2ccc(Br)cc2)c(=O)n(-c2ccccc2)n1C | – | – | – | – | – | 5.3
CCCOC(=O)c1cccc(Nc2nc(-c3cccnc3)nc3ccccc23)c1 | · | · | – | · | – | –
COc1cc(/C=C2\SC(=Nc3ccccc3)N(CCc3c[nH]c4ccccc34)C2=O)ccc1OC(C)C(=O)O (stereo not given) | · | · | – | · | – | –
CCN(CC)C(=O)CC(c1ccc(F)cc1)c1ccc(OC(C)C)cc1 (stereo not given) | · | · | – | · | – | –
Cc1ccc(-c2cc(-c3ccccc3)no2)c(O)c1 | · | · | – | · | – | 5.3
CCN(CC)c1ccc(/C=C(\C#N)C(=O)c2ccc(Br)cc2)cc1 | · | · | – | · | – | –
CC1(C)CC(=O)c2c(O)cc(OCc3ccc(Br)cc3)cc2O1 | – | – | – | – | – | –
CCOC(=O)c1c(C)nn(Cc2cccc(Cl)c2)c1N | – | – | – | – | – | –
CCN(CC(=O)N1CCCCCC1)S(=O)(=O)c1ccc(Cl)cc1 | – | · | – | – | – | –
CC(NC(=O)C12CC3CC(CC(C3)C1)C2)c1ccc2c(c1)OCCO2 (stereo not given) | – | – | – | – | – | 6.9
O=c1[nH]c(C2CCCN(S(=O)(=O)c3ccccc3)C2)nc2c1nnn2Cc1ccccc1 (stereo not given) | – | – | – | – | – | 5.3
O=C(COC(=O)Cc1ccc(-c2ccccc2)cc1)NCc1ccccc1 | · | · | – | · | – | –
COc1ccccc1C1CC(c2ccc(Cl)cc2)Nc2ncnn21 (stereo not given) | – | – | – | – | – | 4.8
COc1cccc(-n2cnc3scc(-c4cccs4)c3c2=O)c1 | – | – | – | – | – | –
CN(Cc1ccccc1)Cc1nc2c(c(=O)n(C)c(=O)n2C)n1Cc1ccc(F)cc1 | – | – | – | 39 | – | –
CN(C)CCCNS(=O)(=O)c1ccc(N2CCC(c3ccc(Cl)cc3)=N2)cc1 | – | – | – | 202.3 | 131.7 | –
O=c1nc2s/c(=C\c3ccc(-c4ccccc4[N+](=O)[O-])o3)c(=O)n2nc1-c1ccccc1 | · | · | – | · | – | 5.2
Cc1ccc(Cn2c(CN(C)Cc3ccccc3)nc3c2c(=O)n(C)c(=O)n3C)cc1 | – | – | – | – | – | –
COC(=O)C1=CN(C)C=C(C(=O)OC)C1c1ccccc1Cl | – | – | – | 22.9 | 16.0 | –
C=CCNc1oc(/C=C/c2ccccc2)nc1C#N | – | · | – | 17 | 12 | –
Cc1c(Cl)cccc1-c1ccc(C(=O)N2CCN(c3ccc([N+](=O)[O-])cc3)CC2)o1 | – | · | – | – | – | –
COc1cccc2[nH]c3c(N4CCN(Cc5ccc6c(c5)OCO6)CC4)ncnc3c12 | – | – | – | – | – | –
CN(C)c1oc(-c2ccc(OCc3ccccc3)cc2)nc1C#N | – | – | – | – | – | 4.7
Cc1ccc(OCC(O)Cn2c(=N)n(Cc3ccccc3)c3ccccc32)cc1 (stereo not given) | – | – | – | – | – | –

Bioassay records from PubChem BioAssay.
